Measured values from publication PMC5700166.

Experiments:
Assay in all cases: protein-binding microarray (PBM); PBM: ~300 nM protein, 6 mM HEPES pH 7.8, 80 mM KCl, 0.5 mM EDTA, 0.5 mM EGTA, 6% glycerol, 35 ng/ul poly-dIdC, 1% milk, 1 h, room temperature; Ap Aiptasia and Nv Nematostella (sea anemones) / Co Capsaspora / Aq Amphimedon (sponge) / Dm Drosophila / Hu human; RHD is the Rel homology domain; high values mean tight binding
Conditions in all cases: dsDNA, one strand shown
[1] = molecular target: T1, GST-Ap-NF-kB RHD (Exaiptasia pallida (Aiptasia), UniProt A0A913YAJ5 2-422)
T1 sequence: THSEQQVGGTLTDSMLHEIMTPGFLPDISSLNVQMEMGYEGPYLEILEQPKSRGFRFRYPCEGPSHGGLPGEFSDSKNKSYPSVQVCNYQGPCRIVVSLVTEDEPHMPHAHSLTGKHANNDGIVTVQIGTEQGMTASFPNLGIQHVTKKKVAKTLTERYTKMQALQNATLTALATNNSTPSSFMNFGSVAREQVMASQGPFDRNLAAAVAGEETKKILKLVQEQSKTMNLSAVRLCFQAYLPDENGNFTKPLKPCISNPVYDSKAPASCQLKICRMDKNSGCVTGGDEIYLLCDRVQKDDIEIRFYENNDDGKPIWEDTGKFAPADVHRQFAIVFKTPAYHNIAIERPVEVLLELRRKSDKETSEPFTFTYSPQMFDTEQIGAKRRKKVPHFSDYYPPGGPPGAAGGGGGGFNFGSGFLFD

[2] = molecular target: T2, GST-Nv-NF-kB (Cys allele) (Nematostella vectensis, UniProt E5G601 2-411)
T2 sequence: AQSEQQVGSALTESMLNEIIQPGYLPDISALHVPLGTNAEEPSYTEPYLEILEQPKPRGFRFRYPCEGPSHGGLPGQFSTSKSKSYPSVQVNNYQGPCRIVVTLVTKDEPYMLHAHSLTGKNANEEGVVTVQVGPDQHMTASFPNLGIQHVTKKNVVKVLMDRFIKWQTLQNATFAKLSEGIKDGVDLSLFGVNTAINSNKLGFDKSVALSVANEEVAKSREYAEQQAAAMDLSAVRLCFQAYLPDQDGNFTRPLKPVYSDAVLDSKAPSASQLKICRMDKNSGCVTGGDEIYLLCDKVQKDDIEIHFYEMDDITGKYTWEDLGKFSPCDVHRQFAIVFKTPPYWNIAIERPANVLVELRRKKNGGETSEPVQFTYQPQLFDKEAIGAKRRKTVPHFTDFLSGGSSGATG

[3] = molecular target: T3, GST-Co-NF-kB (Capsaspora owczarzaki, UniProt F1ARL5 200-546)
T3 sequence: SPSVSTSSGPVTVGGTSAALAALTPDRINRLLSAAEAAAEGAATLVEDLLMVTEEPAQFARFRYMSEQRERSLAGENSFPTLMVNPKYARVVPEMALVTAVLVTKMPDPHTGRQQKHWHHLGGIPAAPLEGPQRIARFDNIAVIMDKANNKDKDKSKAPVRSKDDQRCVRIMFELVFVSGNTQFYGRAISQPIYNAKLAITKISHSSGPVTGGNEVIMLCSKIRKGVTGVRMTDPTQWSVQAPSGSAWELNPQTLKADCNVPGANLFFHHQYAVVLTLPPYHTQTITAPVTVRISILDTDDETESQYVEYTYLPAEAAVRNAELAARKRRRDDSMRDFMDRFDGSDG

[4] = molecular target: T4, GST-Dm-Relish (Drosophila melanogaster, UniProt Q94527 99-473)
T4 sequence: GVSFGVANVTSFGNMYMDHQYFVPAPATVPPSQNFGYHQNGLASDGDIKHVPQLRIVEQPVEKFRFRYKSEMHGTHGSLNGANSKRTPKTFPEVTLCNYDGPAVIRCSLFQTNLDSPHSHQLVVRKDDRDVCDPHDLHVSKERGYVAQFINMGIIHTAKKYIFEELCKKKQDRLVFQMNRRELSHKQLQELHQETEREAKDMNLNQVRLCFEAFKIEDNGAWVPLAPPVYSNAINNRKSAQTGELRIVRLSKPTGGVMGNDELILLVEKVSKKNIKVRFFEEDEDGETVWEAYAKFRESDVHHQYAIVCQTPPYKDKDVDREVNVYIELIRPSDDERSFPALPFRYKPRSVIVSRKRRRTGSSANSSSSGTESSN

[5] = molecular target: T5, GST-Aq-NF-kB (Amphimedon queenslandica, UniProt A9Y5G7 2-389)
T5 sequence: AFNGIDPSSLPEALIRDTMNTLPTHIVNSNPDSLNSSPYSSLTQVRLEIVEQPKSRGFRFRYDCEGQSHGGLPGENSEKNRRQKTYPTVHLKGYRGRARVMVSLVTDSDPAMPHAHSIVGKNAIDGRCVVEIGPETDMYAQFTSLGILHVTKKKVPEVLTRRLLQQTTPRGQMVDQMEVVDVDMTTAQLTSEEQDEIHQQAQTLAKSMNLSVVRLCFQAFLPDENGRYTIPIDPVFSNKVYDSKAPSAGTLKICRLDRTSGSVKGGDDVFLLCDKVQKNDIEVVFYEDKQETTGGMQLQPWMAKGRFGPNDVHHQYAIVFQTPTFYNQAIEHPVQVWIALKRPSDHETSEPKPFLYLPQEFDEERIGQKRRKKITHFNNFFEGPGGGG

Row | Sequence | binding signal [1] [z-score] | binding signal [2] [z-score] | binding signal [3] [z-score] | binding signal [4] [z-score] | binding signal [5] [z-score]
1 | CCGATTAACATCATTCGGGAAAATGATGTTAATCGGGTCTTGATTCGCTTGACGCTGCTG | 1.48 | 3.97 | 3.01 | 1.3 | 2.01
2 | CCGATTAACATCAGGGTATTACCTGATGTTAATCGGGTCTTGATTCGCTTGACGCTGCTG | 4.39 | 6.02 | 1.57 | 5.28 | 7.69
3 | CCGATTAACATCAGGGATTACCATGATGTTAATCGGGTCTTGATTCGCTTGACGCTGCTG | 3.4 | 1.46 | 1.11 | 6.01 | 3.67
4 | CCGATTAACATCACCGATTTCCCTGATGTTAATCGGGTCTTGATTCGCTTGACGCTGCTG | 2.92 | 3.79 | 3.27 | 2 | 2.57
5 | CCGATTAACATCACGGCTTTCCCTGATGTTAATCGGGTCTTGATTCGCTTGACGCTGCTG | 2.31 | 3.5 | 2.32 | 2.21 | 3.7
6 | CCGATTAACATCAGGGACTCCCATGATGTTAATCGGGTCTTGATTCGCTTGACGCTGCTG | 5.29 | 4.05 | 1.08 | 9.01 | 4.46
7 | CCGATTAACATCAAACCCCCCCGTGATGTTAATCGGGTCTTGATTCGCTTGACGCTGCTG | 6.76 | 3.82 | 5.57 | 7 | 4.9
8 | CCGATTAACATCACATATTTCCCTGATGTTAATCGGGTCTTGATTCGCTTGACGCTGCTG | 3.32 | 4.97 | 4.94 | 1.93 | 5.18
9 | CCGATTAACATCAGGGGGTGTACTGATGTTAATCGGGTCTTGATTCGCTTGACGCTGCTG | 3.65 | 3.29 | 2.61 | 8.3 | 4.78
10 | CCGATTAACATCAGATTTTTCCCTGATGTTAATCGGGTCTTGATTCGCTTGACGCTGCTG | 3.33 | 5.35 | 5.52 | 1.54 | 5.5
11 | CCGATTAACATCACGGGAATGCCTGATGTTAATCGGGTCTTGATTCGCTTGACGCTGCTG | 1.93 | 2.46 | 1.56 | 3.11 | 3.8
12 | CCGATTAACATCAAATCTTTCCCTGATGTTAATCGGGTCTTGATTCGCTTGACGCTGCTG | 3.05 | 5.25 | 5.78 | 1.24 | 4.92
13 | CCGATTAACATCACCTTCCCCCCTGATGTTAATCGGGTCTTGATTCGCTTGACGCTGCTG | 4.15 | 4.07 | 7.1 | 3.79 | 4.32
14 | CCGATTAACATCAGGGGGAAGCATGATGTTAATCGGGTCTTGATTCGCTTGACGCTGCTG | 4.43 | 5.1 | 7.73 | 3.21 | 4.01
15 | CCGATTAACATCACAAATTCCCATGATGTTAATCGGGTCTTGATTCGCTTGACGCTGCTG | 2.52 | 4.43 | 2.69 | 4.72 | 3.15
16 | CCGATTAACATCACAAACGGGGCTGATGTTAATCGGGTCTTGATTCGCTTGACGCTGCTG | 1.5 | 2.75 | 1.3 | 1.33 | 3.49
17 | CCGATTAACATCAAAAGACCCCCTGATGTTAATCGGGTCTTGATTCGCTTGACGCTGCTG | 6.38 | 5.12 | 3.12 | 8.16 | 6.25
18 | CCGATTAACATCAAGGCATTCCCTGATGTTAATCGGGTCTTGATTCGCTTGACGCTGCTG | 1.97 | 2.56 | 1.94 | 2.53 | 3.27
19 | CCGATTAACATCAAGGATTCCCGTGATGTTAATCGGGTCTTGATTCGCTTGACGCTGCTG | 2.73 | 3.43 | 3.1 | 6.9 | 3.92
20 | CCGATTAACATCACGGGAAGTCCTGATGTTAATCGGGTCTTGATTCGCTTGACGCTGCTG | 2.98 | 3.06 | 1.33 | 7.73 | 6
21 | CCGATTAACATCAACGGGAATTCTGATGTTAATCGGGTCTTGATTCGCTTGACGCTGCTG | 4.32 | 5.7 | 3.23 | 4.15 | 4.74
22 | CCGATTAACATCAGGGAACTACCTGATGTTAATCGGGTCTTGATTCGCTTGACGCTGCTG | 4.91 | 4.67 | 1.23 | 8.33 | 6.44
23 | CCGATTAACATCAGGGGGGACAATGATGTTAATCGGGTCTTGATTCGCTTGACGCTGCTG | 4.56 | 4.19 | 6.09 | 2.95 | 4.16
24 | CCGATTAACATCAGAAGTTTCCCTGATGTTAATCGGGTCTTGATTCGCTTGACGCTGCTG | 4.01 | 5.91 | 5.14 | 3.08 | 6.09
25 | CCGATTAACATCAGAAATTCCCATGATGTTAATCGGGTCTTGATTCGCTTGACGCTGCTG | 4.5 | 6.44 | 4.07 | 5.05 | 4.99
26 | CCGATTAACATCAGGCATTCCCATGATGTTAATCGGGTCTTGATTCGCTTGACGCTGCTG | 1.57 | 2 | 1.54 | 3.64 | 2.75
27 | CCGATTAACATCAGGGGTGGGAATGATGTTAATCGGGTCTTGATTCGCTTGACGCTGCTG | 2.31 | 2.09 | 3.75 | 2.17 | 2.94
28 | CCGATTAACATCAAGTGTTTCCCTGATGTTAATCGGGTCTTGATTCGCTTGACGCTGCTG | 2.2 | 3.22 | 3.78 | 4.7 | 3.79
